The values below come from PubChem BioAssay (NCATS).

The target of test [1] is Glucocorticoid receptor (Homo sapiens) (UniProt P04150). Briefly: qHTS assay for small molecule agonists of glucocorticoid receptor signaling (AID 588532; active = well fitted curve in the direction sought with a large enough effect in the signal ratio, with a control signal flat; the % refers to the signal ratio;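 note: 100% = dexamethasone at 0.1 µM and 0% = DMSO only wells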). Particulars: HeLa MMTV-bla, beta-lactamase ratio, agonist, 18 h; stronger effect = higher value; percent of dexamethasone control, DMSO zero. The procedure, abridged: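 Agonist-mode qHTS: GRE-driven beta-lactamase in HeLa cells exposed 18 h to titrated compounds (up to 92 uM), then CCF4 ratio read after 2 h at RT; Hill-fitted EC50, efficacy relative to 0.1 uM dexamethasone.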

Test [2] shares this target. The test can be described thus: qHTS assay for small molecule antagonists of glucocorticoid receptor signaling (AID 588533; active = well fitted inhibition curve with a large enough effect in the signal ratio, with a control signal flat, not every such curve was filed as active; the % refers to the signal ratio;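 note: cells stimulated with 2 nM dexamethasone as agonist; % is set by controls: 0 for no effect and ±100 for the full control effect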). Particulars: HeLa MMTV-bla, GRE beta-lactamase ratio, antagonist mode, 18 h; series mostly up to 76.8 µM. The procedure, abridged:
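Antagonist-mode qHTS: compound titrations added to GRE-bla HeLa cells, then dexamethasone 2 nM final; 18 h, 37 C. CCF4 FRET fluorescence normalized to dexamethasone and DMSO; IC50 from Hill fit.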

The nature of test [3]: qHTS assay for small molecule antagonists of peroxisome proliferator-activated receptor delta signaling (AID 588535; active = well fitted inhibition curve with a large enough effect in the signal ratio, with a control signal flat, not every such curve was filed as active; the % refers to the signal ratio;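 for max response: cells co-treated with a PPAR-delta agonist as stimulator during compound exposure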). The note with it: HEK293T PPARd-UAS-bla, beta-lactamase FRET ratio, 18 h; 460 nm channel. The procedure, abridged:
(§1)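 Titrations were run on PPAR-delta-UAS-bla HEK293T cells in charcoal/dextran-stripped serum, incubated 18 h at 37 C. CCF4 fluorescence (460/530 nm) after 2 h RT; Hill equation yields IC50 and maximal response.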
In general terms: qHTS replaces the single test concentration by a dilution series.

For test [4], the target named is Peroxisome proliferator-activated receptor delta (Homo sapiens) (UniProt Q03181). The description is as above. Particulars: HEK293T PPARd-UAS-bla, beta-lactamase FRET ratio, 18 h; series mostly up to 76.7 µM. In short, it runs like this: as §1
For test [5], the target named is Vitamin D3 receptor (Homo sapiens) (UniProt P11473). Briefly: qHTS assay for small molecule antagonists of vitamin D receptor signaling (AID 588541; calls by dose curve;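 note: receptor activated by calcitriol during compound treatment; % is set by controls: 0 for no effect and ±100 for the full control effect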). Particulars: HEK293T VDR-UAS-bla, beta-lactamase ratio, antagonist mode; series mostly up to 76.7 µM. The procedure, abridged: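 Antagonist-mode beta-lactamase reporter assay: HEK293T VDR-UAS-bla cells were exposed to titrated compound alongside 1-alpha,25-dihydroxyvitamin D3 at 3 nM final for 16 h. Values were normalized to the 50 nM agonist control and DMSO basal, with IC50 and efficacy from Hill equation fits.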

In test [6] the target is Thyroid hormone receptor beta (Homo sapiens) (UniProt P10828). The test can be described thus: qHTS assay for small molecule agonists of thyroid hormone receptor beta signaling (AID 588545; calls by dose curve). Particulars: TR-UAS-bla GripTite HEK 293, beta-lactamase ratio, agonist mode, 18 h; series mostly up to 76.7 µM. The procedure, abridged: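 Agonist-mode beta-lactamase reporter assay, HEK 293 cells, 2% charcoal/dextran FBS; cells plated 4 hrs, compound 18 hrs at 37 C, CCF4 2 hrs RT. Normalized to 10 nM T3 (100%) and DMSO (0%); Hill fit gives EC50, efficacy.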

Test [7] can be described thus: qHTS assay for small molecule antagonists of retinoid X receptor alpha signaling (AID 588546; active = well fitted inhibition curve with a large enough effect in the signal ratio, with a control signal flat, not every such curve was filed as active; the % refers to the signal ratio; note: potency is the fitted concentration of half-maximal effect;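 for max response: cells stimulated with 9-cis-retinoic acid as agonist; % is set by controls: 0 for no effect and ±100 for the full control effect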). Particulars: HEK293T RXRa-UAS-bla, beta-lactamase ratio, antagonist mode; measured here: W530 green channel, cytotoxicity proxy. The procedure, abridged:
(§2)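 Beta-lactamase reporter inhibition, read as CCF4 fluorescence ratio (ex 405, em 460/530 nm) after 2 h at RT. HEK293T UAS-bla cells, 2500/well, were stimulated with 9-cis-RA at 500 or 100 nM final alongside test compound for 18 h at 37 C.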

In test [8] the target is Retinoic acid receptor RXR-alpha (Homo sapiens) (UniProt P19793). Described as above. Particulars: HEK293T RXRa-UAS-bla, beta-lactamase ratio, antagonist mode. The procedure, abridged:
as §2

Test [9] can be described thus: qHTS assay for small molecule activators of the p53 signaling pathway (AID 651743; active = well fitted activation curve with a large enough effect in the signal ratio, not every such curve was filed as active; the % refers to the signal ratio; note: % of control where 0% means no effect). Particulars: HCT-116 p53RE-bla, beta-lactamase FRET ratio, 16 h; activation: stronger effect = higher value. The procedure, abridged:
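After 16 hours compound treatment at 37 C, HCT-116 cells stably expressing p53RE-driven beta-lactamase were loaded with LiveBLAzer B/G FRET substrate for 2 hours at room temperature. Fluorescence intensity served as the p53 activation read-out.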

Test [10] can be described thus: qHTS assay for small molecule activators of the nuclear factor-kappa B (NF-kB) signaling pathway (AID 651749; active = well fitted activation curve with a large enough effect in the signal ratio; the % refers to the signal ratio; note: % of control where 0% means no effect). The note with it: NF-kB-bla ME-180 cells, beta-lactamase FRET ratio, 16 h; activation: stronger effect = higher value. The procedure, abridged: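 Activation measured after 16 hr compound treatment at 37C, 5% CO2, of 2,000 ME-180 cells/well stably expressing an NF-kB response element–driven beta-lactamase reporter, via FRET-disruption fluorescence.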

A short description of test [11]: qHTS assay for environmental chemicals that activate the Aryl hydrocarbon Receptor (AhR) signaling pathway (AID 651777). Note: % of control where 0% means no effect; nearly all actives have a fitted effect of over 15% in size. Particulars: 1A2-DRE human hepatoma cells, luciferase, 24 h; activation: stronger effect = higher value. In short, it runs like this:
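Human hepatoma 1A2-DRE cells, stably carrying a dioxin response element and CYP1A2 promoter driving luciferase, were exposed to compounds for 24 hr at 37 C and 5% CO2. Luciferase signal was then read after 30 min One-Glo at room temperature.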

Test [12] concerns the target Peroxisome proliferator-activated receptor alpha (Homo sapiens) (UniProt Q07869). The test can be described thus: qHTS assay for small molecule agonists of the peroxisome proliferator-activated receptor alpha (PPARalpha) signaling pathway (AID 651778). Note: % of control where 0% means no effect. The note with it: PathHunter PPARalpha complementation, chemiluminescence, 6 h; max response: stronger effect = higher value. In short, it runs like this:
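Chemiluminescence from complemented enzyme reported PPARalpha activation in cells after 6 hr of compound treatment at 37 C. The detection reagent was incubated for 60 min at room temperature, and compounds were scored as agonists.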

Test [13] in a line: qHTS assay for small molecule agonists of the antioxidant response element (ARE) signaling pathway measured by Nrf2-dependant transcriptional activity (AID 720636; active = well fitted curve in the direction sought with a large enough effect in the repeat runs; an effect the other way counts as inactive or inconclusive; note: % of control where 0% means no effect). The note with it: ARE-luc HepG2, Nrf2 luciferase reporter, 16 h; series mostly up to 92.4 µM. In short, it runs like this: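 ARE-luc HepG2 cells carrying an Nrf2-responsive luciferase reporter were plated in medium with 1% dialyzed FBS, left 6 hr at 37 C to attach, then exposed to compound for 16 hr. Luciferase luminescence was read after ONE-Glo addition.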

Test [14] in a line: qHTS assay for small molecule agonists of the antioxidant response element (ARE) signaling pathway measured by Nrf2-dependant transcriptional activity - cell viability counter screen (AID 720653; active = well fitted curve in the direction sought with a large enough effect in the repeat runs; an effect the other way counts as inactive or inconclusive; note: % is set by controls: 0 for no effect and ±100 for the full control effect). The note with it: ARE-bla HepG2 viability, CellTiter-Glo ATP luminescence, 16 h; max response: stronger effect = lower value. The procedure, abridged:
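Cytotoxicity counter screen: intracellular ATP quantified by CellTiter-Glo luminescence in the same ARE-bla HepG2 plates, after 16 h compound exposure and a 2 h beta-lactamase substrate step.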

Test [15] in a line: qHTS assay for cell viability of HEK293 cells (AID 743288). Note: % is set by controls: 0 for no effect and ±100 for the full control effect; nearly all actives have a fitted effect of over 50% in size. The note with it: ATP luminescence (CellTiter-Glo), 18 h; max response: stronger effect = lower value. The procedure, abridged:
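HEK293, 18 h, 37 C, ATP luminescence. Cells at 2,000/well were allowed at least 5 h to settle before dosing; CellTiter-Glo developed 30 min at RT.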

The nature of test [16]: qHTS assay for cell viability of the p53RE-bla HCT-116 cell line (AID 743292). Note: % is set by controls: 0 for no effect and ±100 for the full control effect; nearly all actives have a fitted effect of over 55% in size. Particulars: p53RE-bla HCT-116 viability, ATP luminescence, 16 h; series mostly up to 95 µM. The procedure, abridged: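 CellSensor p53RE-bla HCT-116 cells, 4,000/well, preincubated 5 h at 37 C, then exposed to compounds in DMSO for 16 h at 37 C. Viability read as CellTiter-Glo luminescence (intracellular ATP) after 30 min at room temperature.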

Test [17] has as its target Nuclear receptor subfamily 1 group I member 2 (Rattus norvegicus) (UniProt Q9R1A7). The test can be described thus: qHTS assay for small molecule activators of the rat pregnane X receptor (rPXR) signaling pathway (AID 651751; call rule not given here; note: 0% is about no effect). The note with it: rPXR reporter cells, luciferase (One-Glo), 24 h.
The nature of test [18]: qHTS assay for small molecule activators of the human pregnane X receptor (PXR) signaling pathway (AID 720659; call rule not given here; note: 0% is about no effect). Particulars: DPX-2 HepG2 CYP3A4-luciferase, 24 h; series mostly up to 92.3 µM.
In test [19] the target is Vitamin D3 receptor (Homo sapiens) (UniProt P11473). The test can be described thus: qHTS assay for small molecule agonists of vitamin D receptor signaling (AID 588543; calls by dose curve;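 note: 0% = DMSO basal and 100% = reference agonist control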). The note with it: HEK293T VDR-UAS-bla, beta-lactamase ratio, 16 h; series mostly up to 76.8 µM. In short, it runs like this:
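Measured: β-lactamase reporter activity (CCF4, 405 nm excitation, 460/530 nm emission) in HEK293T VDR-UAS-bla cells after 16 h compound exposure at 37 °C. Normalization against 50 nM 1α,25-dihydroxyvitamin D3 and DMSO; Hill-fit EC50.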

Test [20] has as its target Retinoic acid receptor RXR-alpha (Homo sapiens) (UniProt P19793). The test can be described thus: qHTS assay for small molecule agonists of retinoid X receptor alpha signaling (AID 588544; calls by dose curve;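 note: 0% = DMSO basal wells and 100% = reference agonist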). The note with it: HEK293T RXRa-UAS-bla, beta-lactamase reporter, 18 h; series mostly up to 76.7 µM.

Results filed as inconclusive are left out. Activity calls are given as the source filed them. Unless noted, calls come from the whole dose curve; as a rule, active = well fitted curve in the direction sought with a large enough effect; inconclusive = small, poorly fitted or top-dose-only effect, or another doubt; inactive = no such curve, though single readings can be large; an effect the other way counts as inactive or inconclusive.

Sequence of Nuclear receptor subfamily 1 group I member 2 (Rattus norvegicus) (Q9R1A7 whole entry, looked up): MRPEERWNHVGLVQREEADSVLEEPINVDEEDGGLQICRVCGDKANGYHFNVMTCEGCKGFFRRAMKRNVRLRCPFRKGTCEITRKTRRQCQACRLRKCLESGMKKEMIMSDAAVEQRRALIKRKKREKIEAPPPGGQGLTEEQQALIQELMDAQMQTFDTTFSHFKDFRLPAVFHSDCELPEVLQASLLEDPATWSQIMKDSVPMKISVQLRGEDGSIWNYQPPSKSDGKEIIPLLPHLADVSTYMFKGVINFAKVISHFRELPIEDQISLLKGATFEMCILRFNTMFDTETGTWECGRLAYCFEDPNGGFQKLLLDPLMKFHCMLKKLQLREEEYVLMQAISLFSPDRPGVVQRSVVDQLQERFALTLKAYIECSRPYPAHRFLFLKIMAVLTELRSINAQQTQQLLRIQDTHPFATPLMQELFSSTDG
Sequence of Retinoic acid receptor RXR-alpha (Homo sapiens) (P19793 whole entry, looked up): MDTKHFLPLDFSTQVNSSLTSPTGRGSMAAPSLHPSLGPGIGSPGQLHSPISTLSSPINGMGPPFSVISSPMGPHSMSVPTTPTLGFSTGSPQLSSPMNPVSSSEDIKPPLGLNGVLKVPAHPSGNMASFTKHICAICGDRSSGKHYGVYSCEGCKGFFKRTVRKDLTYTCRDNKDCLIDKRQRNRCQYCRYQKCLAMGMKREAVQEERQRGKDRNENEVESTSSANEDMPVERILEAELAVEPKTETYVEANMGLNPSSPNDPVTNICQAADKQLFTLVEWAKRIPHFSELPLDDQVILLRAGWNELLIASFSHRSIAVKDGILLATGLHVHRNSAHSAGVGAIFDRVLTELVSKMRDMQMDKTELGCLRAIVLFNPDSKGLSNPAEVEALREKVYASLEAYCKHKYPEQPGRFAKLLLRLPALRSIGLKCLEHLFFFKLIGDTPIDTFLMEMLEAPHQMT
Sequence of Peroxisome proliferator-activated receptor delta (Homo sapiens) (Q03181 whole entry, looked up): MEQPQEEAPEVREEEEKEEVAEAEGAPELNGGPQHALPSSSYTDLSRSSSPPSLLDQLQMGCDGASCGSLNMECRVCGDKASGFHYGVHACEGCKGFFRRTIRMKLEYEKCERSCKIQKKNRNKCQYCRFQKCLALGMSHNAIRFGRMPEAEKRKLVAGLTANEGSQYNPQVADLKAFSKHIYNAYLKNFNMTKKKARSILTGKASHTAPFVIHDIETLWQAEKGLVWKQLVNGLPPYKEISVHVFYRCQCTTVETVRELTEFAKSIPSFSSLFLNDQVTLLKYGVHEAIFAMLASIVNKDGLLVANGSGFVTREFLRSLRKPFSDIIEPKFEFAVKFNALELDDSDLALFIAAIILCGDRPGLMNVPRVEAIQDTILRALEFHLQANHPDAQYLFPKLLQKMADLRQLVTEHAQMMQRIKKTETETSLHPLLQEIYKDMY
Sequence of Glucocorticoid receptor (Homo sapiens) (P04150 whole entry, looked up): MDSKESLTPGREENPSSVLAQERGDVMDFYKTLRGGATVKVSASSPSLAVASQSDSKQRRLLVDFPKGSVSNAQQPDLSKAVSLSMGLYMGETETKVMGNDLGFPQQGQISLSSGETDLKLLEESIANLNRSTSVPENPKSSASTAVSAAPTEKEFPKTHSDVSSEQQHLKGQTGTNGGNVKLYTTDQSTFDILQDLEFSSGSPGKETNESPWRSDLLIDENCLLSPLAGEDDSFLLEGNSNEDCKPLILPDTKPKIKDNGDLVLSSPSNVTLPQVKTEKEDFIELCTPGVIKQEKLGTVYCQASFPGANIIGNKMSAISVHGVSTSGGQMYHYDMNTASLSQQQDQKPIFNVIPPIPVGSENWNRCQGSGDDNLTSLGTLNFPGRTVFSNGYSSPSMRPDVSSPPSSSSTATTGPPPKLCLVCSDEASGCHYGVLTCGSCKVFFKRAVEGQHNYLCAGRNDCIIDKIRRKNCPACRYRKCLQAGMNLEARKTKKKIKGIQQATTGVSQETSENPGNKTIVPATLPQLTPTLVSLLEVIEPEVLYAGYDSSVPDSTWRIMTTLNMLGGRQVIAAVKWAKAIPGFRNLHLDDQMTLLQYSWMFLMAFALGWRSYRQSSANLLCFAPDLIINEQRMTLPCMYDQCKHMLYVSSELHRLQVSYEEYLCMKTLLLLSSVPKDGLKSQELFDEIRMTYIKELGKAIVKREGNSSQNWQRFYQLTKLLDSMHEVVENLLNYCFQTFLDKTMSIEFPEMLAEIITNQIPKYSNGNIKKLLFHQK
Sequence of Vitamin D3 receptor (Homo sapiens) (P11473 whole entry, looked up): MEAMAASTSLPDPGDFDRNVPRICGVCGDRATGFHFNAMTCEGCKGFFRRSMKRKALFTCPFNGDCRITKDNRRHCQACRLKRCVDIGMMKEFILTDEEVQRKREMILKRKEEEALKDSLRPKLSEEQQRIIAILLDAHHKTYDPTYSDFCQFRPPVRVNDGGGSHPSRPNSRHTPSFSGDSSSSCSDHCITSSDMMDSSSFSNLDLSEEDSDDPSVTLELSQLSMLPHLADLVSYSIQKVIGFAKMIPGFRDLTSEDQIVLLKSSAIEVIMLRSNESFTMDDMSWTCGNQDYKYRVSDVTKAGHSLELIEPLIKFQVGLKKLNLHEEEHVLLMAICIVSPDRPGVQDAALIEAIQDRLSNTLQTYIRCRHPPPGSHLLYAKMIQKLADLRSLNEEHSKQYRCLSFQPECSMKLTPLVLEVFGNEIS
Sequence of Peroxisome proliferator-activated receptor alpha (Homo sapiens) (Q07869 whole entry, looked up): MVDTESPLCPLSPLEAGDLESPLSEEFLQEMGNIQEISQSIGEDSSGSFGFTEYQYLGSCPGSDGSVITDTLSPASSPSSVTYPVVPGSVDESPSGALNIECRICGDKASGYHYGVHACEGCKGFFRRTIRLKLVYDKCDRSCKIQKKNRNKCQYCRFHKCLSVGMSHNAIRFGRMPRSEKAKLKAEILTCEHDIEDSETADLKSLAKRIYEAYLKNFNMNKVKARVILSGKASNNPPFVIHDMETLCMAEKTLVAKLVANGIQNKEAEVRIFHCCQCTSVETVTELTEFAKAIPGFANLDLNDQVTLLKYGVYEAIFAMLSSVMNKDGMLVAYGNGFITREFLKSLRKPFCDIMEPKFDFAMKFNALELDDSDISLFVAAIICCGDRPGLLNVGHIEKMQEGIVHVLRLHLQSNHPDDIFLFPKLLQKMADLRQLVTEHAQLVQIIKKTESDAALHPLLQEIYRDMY
Sequence of Thyroid hormone receptor beta (Homo sapiens) (P10828 whole entry, looked up): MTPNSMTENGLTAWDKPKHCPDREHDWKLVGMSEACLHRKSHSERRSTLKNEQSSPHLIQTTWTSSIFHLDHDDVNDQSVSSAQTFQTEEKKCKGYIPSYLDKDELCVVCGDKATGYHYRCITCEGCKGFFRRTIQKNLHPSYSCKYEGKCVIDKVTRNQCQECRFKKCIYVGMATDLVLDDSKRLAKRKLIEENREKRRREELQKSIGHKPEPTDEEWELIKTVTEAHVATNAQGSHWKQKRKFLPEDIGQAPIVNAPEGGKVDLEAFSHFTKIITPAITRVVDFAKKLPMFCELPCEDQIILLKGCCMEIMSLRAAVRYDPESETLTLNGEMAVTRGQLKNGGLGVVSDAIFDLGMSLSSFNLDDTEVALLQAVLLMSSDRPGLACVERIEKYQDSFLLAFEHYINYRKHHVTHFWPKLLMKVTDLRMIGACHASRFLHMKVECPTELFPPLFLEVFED

As to `CCCCCCCCCCCC[N+](C)(C)C`, the activation in test [1] was -4.8% (inactive); in test [9], 12.8% (inactive); in [10], -3.69% (inactive); in test [11] it was 9.5% (inactive). In addition, the Potency entry in test [2], in [4], in test [5], in [6], in test [13] and in test [16] was “inactive” each time. Moreover, the max response in test [3] was -26.8%; in test [7], 5.9%; in [12], -0.842% (inactive); in test [14], -23.2% (inactive); in [15] it was -25.6% (inactive); in [17] it was -11.2% (inactive). Besides, the Potency in [8] is 17.8 µM (active). In test [18], the compound was classed as inactive.
Regarding `O=C(c1ccccc1)c1ccc(O)c(O)c1O`, the activation is -16.3% (inactive) in test [1] and 3.3% (inactive) in [11]. The Potency result in test [2], in test [4], in [5], in test [20] and in [6] was “inactive” in each case. The max response in test [3] is 45.6%; in test [7], -6.52%; in test [8], -13.1% (inactive); in test [12], -4.07% (inactive); in test [14], -9.24% (inactive); in [15] it was -12.1% (inactive). In test [17], the max response is -0.206% (inactive). Further, the result in test [19] and in test [18] was inactive.
Take `O=C=NC1CCC(CC2CCC(N=C=O)CC2)CC1` (configuration not stated): the activation in test [1] was -3.36% (inactive); in test [9], -0.886% (inactive); in [11], 0.629% (inactive). In addition, the max response in test [3] was 20.7%; in test [7] it was -7.15%; in test [8], -13.6% (inactive); in test [12] it was -2.73% (inactive); in test [14], -1.04% (inactive); in test [15] it was -9.19% (inactive). Further, in [17], the max response was -1.91% (inactive). In addition, the Potency entry in [4], in test [5], in test [20], in [6], in [13] and in test [16] was “inactive” throughout. In addition, the result in test [19] and in test [18] was inactive.
`Oc1ccc(Nc2ccccc2)cc1`: the activation in test [1] is -7.61% (inactive); in test [9], 16.3% (inactive); in test [10] it was -2.8% (inactive); in test [11] it was -0.687% (inactive). Further, the Potency entry in test [2], in [6], in test [13] and in [16] was “inactive” each time. The outcome in test [19] and in [18] was inactive. Also, the max response in test [12] is -0.779% (inactive); in test [14], -6.61% (inactive); in [17], 0.0407% (inactive).
Take `C[C@]12CC[C@@H]3c4ccc(O)cc4CC[C@H]3[C@@H]1CC[C@H]2O`: the activation is -4.59% (inactive) in test [1], 23.4% (inactive) in test [9] and 0.328% (inactive) in [11]. The Potency result in [5], in test [6], in [13] and in test [16] was “inactive” throughout. The figures for the max response in test [14] and in test [15] were -10.8% (inactive) and -24% (inactive), respectively.
Consider `C=CCOc1nc(OCC=C)nc(OCC=C)n1`, for which the activation is -1.63% (inactive) in [1], -3.44% (inactive) in test [9], 0.86% (inactive) in test [10] and 5.16% (inactive) in [11]. The Potency entry in [2], in test [4], in [5], in [20], in test [6] and in test [13] was “inactive” in each case. The max response in test [3] is 15.5%; in test [7] it was -8.71%; in [8] it was 0.817% (inactive); in test [12], -2.18% (inactive); in test [14], 1.36% (inactive); in test [15], -0.661% (inactive). The max response in test [17] was -0.162% (inactive). The result in [19] was inactive.
